The list is not random: actives were taken first. Their share in the collection is about 2.2%.
hiPSC survival = enhancers of human iPSC single-cell survival; hiPSC single-cell survival, ATPlite luminescence; 100% = ROCK inhibitor wells, 0% = DMSO; survival enhancement, % at 20 µM; 0.044% of 360,000 active; AID 602274; in the data active = survival enhancement above about 18%;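 also: cells exposed to compounds for 16 hours before the ATP read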
CF NFkB block = cystic fibrosis NF-kB activation inhibition; KKLEB NF-kB-GFP reporter, PAF-induced, GFP fluorescence overnight; inhibition, % at 5 µM; 0.86% of 360,000 active; AID 588850;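 active = at least 50% inhibition at 5 µM, scaled per plate between neutral and stimulator controls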;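 also: PAF is a Pseudomonas aeruginosa culture filtrate used as stimulus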
TRAIL sens C8 = sensitizes caspase-8 expressing cells to TRAIL; 1% of 360,000 active; inhibition (viability loss, TRAIL sensitization), % at 10 µM; NB7+C8 cells + TRAIL, ATPlite viability luminescence;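 active = compounds causing at least 50% loss of cell viability in the single-dose screen, relative to plate controls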
PPC-1+TRAIL kill = kills PPC-1 cancer cells in the presence of TRAIL; PPC-1 cells + TRAIL, ATPLite viability luminescence; 0.41% of 220,000 active; AID 1443; cell killing (% activity), % at 4 µM or 5 µM;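 active = cell killing above 50% in the first pass at 4 µM, then a duplicate retest at 5 µM averaging 50% or more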
HIF-2a inh = inhibitors of HIF-2a; 786-0 RCC cells HIF-2a reporter, luciferase luminescence, overnight; inhibition, % at 18.8 µM; 0.72% of 360,000 active;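 active = inhibition of the luminescence signal of 40% or more relative to plate controls, in a single-dose primary screen at 18.75 µM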
KKLEB tox = counter-screen for CF NF-kB inhibitors: cytotoxicity; KKLEB CF airway cells viability, ATPlite luminescence, overnight; hits give low values; cells stimulated with P. aeruginosa culture filtrate; activity change (cytotoxicity), % at 5 µM; 0.36% of 360,000 active; AID 602141;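 active = corrected activity change at or below -50% at 5 µM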
Mdm2-MdmX confirm = confirmation of inhibitors of human Mdm2/MdmX interaction, set 2 | 99% of 740 active | SaOS-2 split-luciferase Mdm2/MdmX complementation, luminescence | shares compounds with HIF-2a inh | AID 504601 | inhibition, % at 8 µM;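 active = mean inhibition of the luminescence signal across two replicates at or above 26 percent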
HIF-2a conf = HIF-2a inhibition, single concentration confirmation; inhibition, % at 18.8 µM; shares compounds with HIF-2a inh; AID 651580; 56% of 1,800 active; 786-0 RCC cells, HIF-2a luciferase reporter luminescence, overnight;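 active = mean inhibition across four replicates of at least 40 percent at the single tested concentration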
HIF-1a counter = HIF-1a inhibition counter-screen for HIF-2a hits | shares compounds with HIF-2a inh | MiaPaCa-2 HIF-1a luciferase reporter, desferoxamine, overnight | inhibition, % at 18.8 µM | 72% of 1,800 active | AID 651589;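 active = mean inhibition of the reporter signal across four replicates at the single tested dose of 50% or more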
Of the large screens only hits and unclear results are named; the others gave an inactive call (follow-up assays come after a bar, where shown); ! = a repeat was not active.

COc1ccc(NC(=O)c2ccc3nccnc3c2)cc1	none
Cc1oc(-c2ccc3c(c2)OCCO3)cc1C(=O)O	HIF-2a inh 81.0 | HIF-2a conf 92.4 | HIF-1a counter 91.8
Cc1cc(C)c(C#N)c(SCc2nnc(-c3ccccc3)o2)n1	TRAIL sens C8 69, PPC-1+TRAIL kill 72, HIF-2a inh 67 | HIF-2a conf 76 | HIF-1a counter 82
CCc1ccc(OCC(=O)NC(NC(=S)Nc2ccccc2OC)C(Cl)(Cl)Cl)cc1 (configuration not stated)	HIF-2a inh 50 | HIF-2a conf inactive | HIF-1a counter inactive
O=C(COc1ccc(Cl)cc1)OCC(=O)N1CCCc2ccccc21	none
Cc1nn(-c2ccc(F)cc2)c(C)c1/C=C/C(=O)N1CCNC(=O)C1	none
CCC(=O)N1CCN(c2ccc(NC(=O)c3ccc([N+](=O)[O-])o3)cc2Cl)CC1	CF NFkB block 86.2, TRAIL sens C8 70.0, HIF-2a inh 93.7, KKLEB tox -58.0 | HIF-2a conf 51.2 | HIF-1a counter 90.1
CCN1CCN(c2ccc(NC(=O)c3ccc([N+](=O)[O-])o3)cc2Cl)CC1	CF NFkB block 89.2, HIF-2a inh 63.7 | HIF-2a conf 49.0 | HIF-1a counter 57.8
O=C(NC1=C(Nc2ccc(Cl)cc2)C(=O)c2ccccc2C1=O)c1ccccc1	none
CCn1c(N)nc2c1c(=O)n(C)c(=O)n2C	none
CC1CCC(C(C)C)C(OC(=O)Cn2c(-c3ccc(Cl)cc3)[n+](C)c3ccccc32)C1 (configuration not stated)	CF NFkB block 56, TRAIL sens C8 51, KKLEB tox -58 | Mdm2-MdmX confirm 100
C[C@@H](C(=O)OCC(=O)c1ccccc1)N1C(=O)C2CCCCC2C1=O (some centres not stated)	none (no result: PPC-1+TRAIL kill)
CCSc1nnc(NC(=O)CCC2CCCCC2)s1	none (no result: PPC-1+TRAIL kill)
CCc1ccc2nc(N(CCCN(C)C)C(=O)c3ccc(S(=O)(=O)N4CCc5ccccc5C4)cc3)sc2c1	CF NFkB block 66.6, TRAIL sens C8 79.5, HIF-2a inh 68.1, KKLEB tox -97.6 (no result: PPC-1+TRAIL kill) | HIF-2a conf inactive | HIF-1a counter inactive
